Test results from PubChem BioAssay AID1159580 (chemical genetic matrix, 2015).
Several values for one entry are separate records, joined by “and”; a condition that tells them apart may be missing. Equal entries are not always repeated. Among all 5,500 compounds or so, about 2,000 (36%) were called active. About 18% were inconclusive and are not listed. Cut-off read from the data, not from the text of the source: active = normalized growth mostly below about 0.91 (no sharp cut-off); inconclusive = no clear call, values can overlap the other calls; inactive = mostly above about 0.92. This is one part of the list.

Assay: chemical genetic growth profiling, strain panel (AID 1159580);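 note: tested at 20 µM; growth read once vehicle control cultures reached saturation at 30 °C; 1 = growth at the plate median or of vehicle wells; lower values mean less growth of the strain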
Details: growth OD

Measured: normalized growth

CNCCCC12CCC(c3ccccc31)c1ccccc12
inactive: S. cerevisiae deletion strains, locus YJR075W, strain HOC1, stronger effect = lower value 0.991 and 0.989 | S. cerevisiae deletion strains, locus YKL009W, strain mrt4, stronger effect = lower value 0.978 | S. cerevisiae deletion strains, locus YKL068W, stronger effect = lower value 0.983 | S. cerevisiae deletion strains, locus YKL085W, strain MDH1 (second series), stronger effect = lower value 0.982 | S. cerevisiae deletion strains, locus YKL085W, strain MDH1, stronger effect = lower value 0.982 | S. cerevisiae deletion strains, locus YKL160W, strain elf1, stronger effect = lower value 0.968 | S. cerevisiae deletion strains, locus YKR001C, strain vps1, stronger effect = lower value 1.02 | S. cerevisiae deletion strains, locus YKR026C, strain gcn3, stronger effect = lower value 0.979 | S. cerevisiae deletion strains, locus YKR091W, strain srl3, stronger effect = lower value 0.973 | S. cerevisiae deletion strains, locus YLL001W, strain dnm1, stronger effect = lower value 1.01 | S. cerevisiae deletion strains, locus YLL026W, stronger effect = lower value 0.97 | S. cerevisiae deletion strains, locus YLL041C, strain sdh2, stronger effect = lower value 0.98 | S. cerevisiae deletion strains, locus YLR027C, strain aat2, stronger effect = lower value 0.964 | S. cerevisiae deletion strains, locus YLR039C, strain RIC1, stronger effect = lower value 1.29 | S. cerevisiae deletion strains, locus YLR058C, strain SHM2, stronger effect = lower value 0.984 | S. cerevisiae deletion strains, locus YLR102C, strain apc9, stronger effect = lower value 0.992 | S. cerevisiae deletion strains, locus YLR113W, strain HOG1, stronger effect = lower value 1.01 | S. cerevisiae deletion strains, locus YLR221C, strain rsa3, stronger effect = lower value 0.998 | S. cerevisiae deletion strains, locus YLR258W, strain gsy2, stronger effect = lower value 0.974 | S. cerevisiae deletion strains, locus YLR262C, strain YPT6 (second series), stronger effect = lower value 0.937 | S. cerevisiae deletion strains, locus YLR262C, strain YPT6, stronger effect = lower value 1.32 | S. cerevisiae deletion strains, locus YLR268W, strain sec22, stronger effect = lower value 0.975 | S. cerevisiae deletion strains, locus YLR320W, strain mms22, stronger effect = lower value 0.992 | S. cerevisiae deletion strains, locus YLR330W, strain CHS5, stronger effect = lower value 0.993 | S. cerevisiae deletion strains, locus YLR342W, strain FKS1 (second series), stronger effect = lower value 0.944 | S. cerevisiae deletion strains, locus YLR342W, strain FKS1, stronger effect = lower value 0.954 | S. cerevisiae deletion strains, locus YLR357W, strain rsc2, stronger effect = lower value 0.968 | S. cerevisiae deletion strains, locus YLR370C, strain arc18, stronger effect = lower value 0.98 | S. cerevisiae deletion strains, locus YLR371W, strain rom2, stronger effect = lower value 0.963 | S. cerevisiae deletion strains, locus YLR384C, strain iki3, stronger effect = lower value 0.989 | S. cerevisiae deletion strains, locus YLR418C, strain cdc73, stronger effect = lower value 0.857 | S. cerevisiae deletion strains, locus YML016C, strain PPZ1, stronger effect = lower value 0.986 | S. cerevisiae deletion strains, locus YML032C, strain rad52, stronger effect = lower value 0.963 | S. cerevisiae deletion strains, locus YML120C, strain ndi1, stronger effect = lower value 0.976 | S. cerevisiae deletion strains, locus YML124C, strain tub3, stronger effect = lower value 0.995 | S. cerevisiae deletion strains, locus YMR058W, strain fet3, stronger effect = lower value 0.952 | S. cerevisiae deletion strains, locus YMR078C, strain ctf18, stronger effect = lower value 0.984 | S. cerevisiae deletion strains, locus YMR125W, strain sto1, stronger effect = lower value 0.939 | S. cerevisiae deletion strains, locus YMR129W, stronger effect = lower value 0.979 | S. cerevisiae deletion strains, locus YMR205C, strain PFK2, stronger effect = lower value 0.999 | S. cerevisiae deletion strains, locus YMR223W, strain ubp8, stronger effect = lower value 0.951 | S. cerevisiae deletion strains, locus YMR231W, strain pep5, stronger effect = lower value 0.985 | S. cerevisiae deletion strains, locus YMR263W, strain SAP30, stronger effect = lower value 0.992 and 1 | S. cerevisiae deletion strains, locus YMR307W, strain GAS1, stronger effect = lower value 0.979 | S. cerevisiae deletion strains, locus YNL067W, strain RPL9B, stronger effect = lower value 1 | S. cerevisiae deletion strains, locus YNL071W, strain lat1, stronger effect = lower value 0.986 | S. cerevisiae deletion strains, locus YNL128W, strain TEP1, stronger effect = lower value 1.03 | S. cerevisiae deletion strains, locus YNL153C, strain GIM3, stronger effect = lower value 1 | S. cerevisiae deletion strains, locus YNL175C, strain NOP13, stronger effect = lower value 1.02 | S. cerevisiae deletion strains, locus YNL183C, strain NPR1, stronger effect = lower value 0.949 | S. cerevisiae deletion strains, locus YNL197C, strain WHI3, stronger effect = lower value 1.03 | S. cerevisiae deletion strains, locus YNL209W, strain ssb2, stronger effect = lower value 0.967 | S. cerevisiae deletion strains, locus YNL224C, strain SQS1, stronger effect = lower value 1.01 | S. cerevisiae deletion strains, locus YNL233W, strain BNI4, stronger effect = lower value 0.954 | S. cerevisiae deletion strains, locus YNL248C, strain rpa49, stronger effect = lower value 0.932 | S. cerevisiae deletion strains, locus YNL250W, strain rad50, stronger effect = lower value 0.982 | S. cerevisiae deletion strains, locus YNL271C, strain bni1, stronger effect = lower value 0.993 | S. cerevisiae deletion strains, locus YNL298W, strain CLA4, stronger effect = lower value 0.967 | S. cerevisiae deletion strains, locus YNL307C, strain MCK1, stronger effect = lower value 0.978 | S. cerevisiae deletion strains, locus YNL322C, strain KRE1 (second series), stronger effect = lower value 0.976 | S. cerevisiae deletion strains, locus YNR049C, strain mso1, stronger effect = lower value 0.971 | S. cerevisiae deletion strains, locus YNR052C, strain pop2, stronger effect = lower value 0.962 | S. cerevisiae deletion strains, locus YOL012C, strain htz1 0.584 | S. cerevisiae deletion strains, locus YOL147C, strain pex11, stronger effect = lower value 0.987 | S. cerevisiae deletion strains, locus YOR001W, strain rrp6, stronger effect = lower value 0.992 | S. cerevisiae deletion strains, locus YOR061W, strain CKA2, stronger effect = lower value 0.991 | S. cerevisiae deletion strains, locus YOR069W, strain VPS5, stronger effect = lower value 0.993 | S. cerevisiae deletion strains, locus YOR070C, strain gyp1, stronger effect = lower value 0.983 | S. cerevisiae deletion strains, locus YOR080W, strain dia2, stronger effect = lower value 0.951 | S. cerevisiae deletion strains, locus YOR083W, strain WHI5 (second series), stronger effect = lower value 0.999 | S. cerevisiae deletion strains, locus YOR083W, strain WHI5, stronger effect = lower value 0.913 | S. cerevisiae deletion strains, locus YOR106W, strain vam3, stronger effect = lower value 0.95 | S. cerevisiae deletion strains, locus YOR136W, strain idh2, stronger effect = lower value 0.99 | S. cerevisiae deletion strains, locus YOR144C, strain elg1, stronger effect = lower value 0.997 | S. cerevisiae deletion strains, locus YOR184W, strain ser1, stronger effect = lower value 1.02 | S. cerevisiae deletion strains, locus YOR231W, strain MKK1, stronger effect = lower value 1.02 | S. cerevisiae deletion strains, locus YOR265W, strain rbl2, stronger effect = lower value 0.983 | S. cerevisiae deletion strains, locus YOR270C, strain vph1, stronger effect = lower value 0.927 | S. cerevisiae deletion strains, locus YOR290C, strain snf2, stronger effect = lower value 0.94 | S. cerevisiae deletion strains, locus YOR316C, strain cot1, stronger effect = lower value 0.991 | S. cerevisiae deletion strains, locus YPL051W, strain arl3, stronger effect = lower value 0.938 | S. cerevisiae deletion strains, locus YPL055C, strain LGE1, stronger effect = lower value 0.982 | S. cerevisiae deletion strains, locus YPL078C, strain atp4, stronger effect = lower value 0.967 | S. cerevisiae deletion strains, locus YPL106C, strain sse1, stronger effect = lower value 0.975 | S. cerevisiae deletion strains, locus YPL240C, strain hsp82, stronger effect = lower value 0.984 | S. cerevisiae deletion strains, locus YPL241C, strain CIN2, stronger effect = lower value 0.991 and 0.996 | S. cerevisiae deletion strains, locus YPL256C, strain CLN2, stronger effect = lower value 0.995 | S. cerevisiae deletion strains, locus YPR119W, strain clb2, stronger effect = lower value 0.992 | S. cerevisiae deletion strains, locus YPR141C, strain kar3, stronger effect = lower value 0.979 | S. cerevisiae deletion strains, locus YPR163C, strain tif3, stronger effect = lower value 0.994 | S. cerevisiae deletion strains, locus YPR167C, strain met16, stronger effect = lower value 0.996 | S. cerevisiae deletion strains, strain wtn01, stronger effect = lower value 0.964 | S. cerevisiae strains, strain wild type, stronger effect = lower value 0.993
